Measured values published in PubChem BioAssay AID2283220 (EPA ToxCast).
Results filed as inconclusive are left out. The source made the active and inactive calls. The calls were made as follows: active = hit-call score of the fitted dose curve at least 0.9, where 1 is the maximum; inconclusive = response in the unintended direction; inactive = score below 0.9.

Molecular target: human Serum/Glucocorticoid Regulated Kinase 1 (SGK1), SGK1 (gene 6446) (UniProt O00141)
Experiment: NVS_ENZ_hSGK1: NovaScreen (NVS) Enzymatic Assay for human Serum/Glucocorticoid Regulated Kinase 1 (SGK1)
Experimental: NVS_ENZ_hSGK1 is a biochemical, single-readout assay that uses extracted gene-proteins in a cell-free assay. Measurements were taken 1 hour after chemical dosing in a 96-well plate.NVS_ENZ_hSGK1 is one of one assay component(s) measured or calculated from the NVS_ENZ_hSGK1 assay. It is designed to make measurements of enzyme activity, a form of enzyme reporter, as detected with fluorescence intensity signals by Fluorescence and electrophoretic mobility shift technology.Data from the assay component NVS_ENZ_hSGK1 was analyzed into 1 assay endpoint. This assay endpoint, NVS_ENZ_hSGK1, was analyzed in the positive analysis fitting direction relative to DMSO as the negative control and baseline of activity. Using a type of enzyme reporter, loss-of-signal activity can be used to understand changes in the enzymatic activity as they relate to the gene SGK1. Furthermore, this assay endpoint can be referred to as a primary readout, because this assay has produced […] where this one serves a enzymatic activity function. To generalize the intended target to other relatable targets, this assay endpoint is annotated to the kinase intended target family, where the subfamily is serine/threonine kinase.
Binding assays used specific radioligands (tritiated, iodinated) with non-radioactive competitive displacement ligands in agonist or antagonist protocols (as indicated) and various reference compounds and inhibitors to titrate specific binding to receptors and transporters. Most enzyme assays (CYPs, kinases, phosphatases, proteases, HDACs) used recombinant protein and specific substrates (fluorescence mostly, some colorimetric and radioactive) and inhibitors, followed by a biochemical separation of substrate and product. All assays for the biochemical HTS were initially run in duplicate at a single concentration (10 uM for CYP450 assays and 25 uM for all others). Assay-chemical combinations meeting a pre-defined threshold (e.g., 30% inhibition and other criteria defined below) were then run in singleton concentration-response format with maximum concentration of 20 uM for CYPs and 50 uM for all others. Each assay was run with positive and negative controls, and concurrent controls on every plate. The follow-up (secondary) screen tested active chemical-pairs in concentration series, as well as a few additional assays not tested in the primary screen, some selected negative inactives, and several cases re-run in the concentration series for confirmatory purposes.

Sequence of human Serum/Glucocorticoid Regulated Kinase 1 (SGK1), SGK1 (gene 6446) (O00141 whole entry, looked up): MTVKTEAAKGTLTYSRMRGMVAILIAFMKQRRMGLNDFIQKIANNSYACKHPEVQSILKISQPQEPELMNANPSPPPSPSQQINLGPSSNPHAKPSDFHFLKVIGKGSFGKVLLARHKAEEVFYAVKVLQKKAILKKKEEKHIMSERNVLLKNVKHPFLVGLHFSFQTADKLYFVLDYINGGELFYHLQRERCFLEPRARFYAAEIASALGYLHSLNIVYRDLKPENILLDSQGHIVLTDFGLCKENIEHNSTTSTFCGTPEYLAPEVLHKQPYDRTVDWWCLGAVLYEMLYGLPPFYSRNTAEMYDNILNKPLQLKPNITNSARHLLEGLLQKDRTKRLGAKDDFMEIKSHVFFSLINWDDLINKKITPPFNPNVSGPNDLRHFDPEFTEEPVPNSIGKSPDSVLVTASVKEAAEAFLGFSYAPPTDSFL

| SMILES | outcome | AC50 |
| --- | --- | --- |
| S=C1NCCN1 | inactive | – |
| O=C(O)COc1ccc(Cl)cc1Cl | inactive | – |
| OC(c1ccc(Cl)cc1)(c1ccc(Cl)cc1)C(Cl)(Cl)Cl | inactive | – |
| Nc1c(Cl)cc([N+](=O)[O-])cc1Cl | inactive | – |
| O=C(O)C(F)(F)C(F)(F)C(F)(F)C(F)(F)C(F)(F)C(F)(F)C(F)(F)F | inactive | – |
| CCCC(=NOCC)C1=C(O)CC(CC(C)SCC)CC1=O (centres undefined) | inactive | – |
| N#Cc1c(Cl)c(Cl)c(Cl)c(C#N)c1Cl | – | 19.8 µM (active) |
| COC(=O)c1ccccc1S(=O)(=O)NC(=O)N(C)c1nc(C)nc(OC)n1 | inactive | – |
| CNC(=S)S | inactive | – |
| CCNc1nc(Cl)nc(NCC)n1 | inactive | – |
| CC(Oc1cccc(Cl)c1)C(=O)O (centres undefined) | inactive | – |
| CC(C)OC(=O)Nc1cccc(Cl)c1 | inactive | – |
| COP(=S)(OC)Oc1ccc([N+](=O)[O-])cc1 | inactive | – |
| O=S(=O)(O)C(F)(F)C(F)(F)C(F)(F)C(F)(F)C(F)(F)C(F)(F)C(F)(F)C(F)(F)F | – | 26.2 µM (active) |
